Compound activity from PubChem BioAssay.
VLA-4 agonist: allosterically activates the human VLA-4 integrin; Jurkat cells, LDV-FITC binding, flow cytometry; activation, % at 10 µM (by protocol); 24,000 tested, under 10 active;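 active = fluorescent ligand binding to cells raised by more than 40% of the manganese-induced maximum; inconclusive = compound's own fluorescence above 85% of the ligand control signal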
FPR ligand: human FPR ligand, with FPRL1 counter-screen. P21462. FPR-expressing cells, fluorescent ligand binding, flow cytometry. inhibition, % (test concentration not listed). 0.74% of 24,000 active
VLA-4 antagonist: inhibition of LDV-FITC ligand binding to human VLA-4 integrin. P13612. Jurkat cells, LDV-FITC binding with Mn2+, flow cytometry; 100% = Mn2+-driven binding gain fully reversed. inhibition, % at 10 µM (by protocol). 0.2% of 24,000 active. AID 529;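 active = inhibition above 50%; inconclusive = compound itself fluorescent, judged against control cell fluorescence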
Jurkat autofluor: compound fluoresces in Jurkat cells, VLA-4 screen interference; compound autofluorescence, flow cytometry; stronger effect = higher value; 1 = vehicle-only cell background; fluorescence ratio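 (tested at 10 µM compound in the well)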; 0.61% of 24,000 active; AID 576;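 active = fluorescence ratio above 2.44, which is 1 plus 3 SD of all ratios; inconclusive = signal too bright to measure linearly, ratio around 10 or more; inactive = fluorescence ratio below 2.44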;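 also: green fluorescence of cells measured with 488 nm excitation and 530 nm emission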
Proteasome disasm: blocks ATP-dependent breakdown of the yeast 26S proteasome. inhibition of disassembly, % (no concentration beside the values). 0.2% of 24,000 active. anti-FLAG beads, GFP-proteasome disassembly, flow cytometry. AID 751;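 active = inhibition of disassembly above about 33%, limit read from the data; inconclusive = likely self-fluorescent, control bead median signal at least 40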;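 also: higher percent means more bead fluorescence retained so stronger block of disassembly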
FPRL1 ligand: human FPRL1 ligand, with FPR counter-screen; FPRL1-expressing cells, fluorescent ligand binding inhibition, flow cytometry; inhibition, % (no concentration beside the values); 0.3% of 24,000 active
Target sequence (P25090 whole entry, looked up): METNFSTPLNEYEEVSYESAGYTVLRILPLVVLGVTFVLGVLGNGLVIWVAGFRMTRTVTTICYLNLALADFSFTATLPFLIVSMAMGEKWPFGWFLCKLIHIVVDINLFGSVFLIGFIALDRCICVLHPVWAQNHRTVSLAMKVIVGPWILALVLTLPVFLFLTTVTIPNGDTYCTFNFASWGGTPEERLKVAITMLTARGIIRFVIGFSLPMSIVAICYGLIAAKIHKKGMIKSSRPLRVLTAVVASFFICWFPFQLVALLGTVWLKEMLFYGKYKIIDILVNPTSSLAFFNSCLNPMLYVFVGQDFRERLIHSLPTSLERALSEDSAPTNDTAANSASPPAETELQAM
Hits are given with their value; – = inactive; ? = inconclusive; · = no result given. Hits are enriched below; roughly 1.9% of the tested compounds scored in any of these assays. Rule as the data show it, unless noted: active = inhibition above about 30%; inconclusive = no clear call, values can overlap the other calls; inactive = below that.

SMILES | VLA-4 agonist | FPR ligand | VLA-4 antagonist | Jurkat autofluor | Proteasome disasm | FPRL1 ligand
CCOCCOC(=O)C1=C(C)N(C)C(=O)NC1c1cc(Cl)c(O)c(OC)c1 (stereo not drawn) | – | – | – | – | – | –
CCOc1ccc(NC(=O)c2oc3ccccc3c2NC(=O)CC)cc1 | ? | – | ? | – | – | –
CCOC(=O)Nc1ccc(OC)cc1S(=O)(=O)N1CCCCC1 | – | 62.7 | – | – | – | 51.3
COc1ccccc1C1/C(=C(/O)c2ccccc2)C(=O)C(=O)N1CCO (stereo not drawn) | – | 50.7 | – | – | – | –
COCCCN1C(=O)C(=O)/C(=C(/O)c2ccccc2)C1c1ccc2c(c1)OCO2 (stereo not drawn) | · | 53.9 | · | · | · | –
CCOc1ccc(NC(=O)c2oc3ccccc3c2NC(=O)C(C)C)cc1 | ? | – | ? | 2.45 | – | –
O=C(C1=C(O)C(=O)N(CCc2ccccc2)C1c1cccnc1)c1ccco1 (stereo not drawn) | · | – | · | · | · | –
Cc1cccc(CCNC(=O)C2CCC(CNc3c(N4CCCC4)c(=O)c3=O)CC2)c1 (stereo not drawn) | – | – | – | – | – | –
COc1ccc(CNC(=O)c2onc(C)c2Cl)cc1 | ? | – | ? | – | 124.2 | –
CCOc1ccc(C2N(c3ccc(F)cc3)C(=O)C3CCCN32)cc1OC (stereo not drawn) | – | – | – | – | 50.9 | –
O=C(NCC(c1cccnc1)N1CCN(c2ccccc2)CC1)C1CCCCC1 (stereo not drawn) | – | – | – | – | – | –
CC1CCCN(C(=O)Cn2c(-c3nonc3N)nc3ccccc32)C1 (stereo not drawn) | ? | – | ? | 3 | – | –
CCOC(=O)CCCCC(=O)c1[nH]c(=O)[nH]c1CSc1nc2ccccc2[nH]1 | – | – | 55 | – | – | –
N#Cc1cc2c(nc1SCC(=O)Nc1sc3c(c1C#N)CCC3)CCCCC2 | – | – | – | – | 105 | –
O=C(NCCCN1CCCC1)c1cccc(N2CCCC2=O)c1 | – | – | – | – | – | –
COc1ccc(OC)c(C2C(C(=O)c3ccco3)=C(O)C(=O)N2CCCN2CCOCC2)c1 (stereo not drawn) | · | 49.8 | · | · | · | –
COc1ccccc1Cn1c(-c2ccco2)nc2nc3ccccc3nc21 | ? | – | ? | 2.6 | – | –
O=C(NCCCN1CCN(c2ccc(F)cc2)CC1)c1cccc(N2CCCC2=O)c1 | – | – | – | – | – | 30.9
COc1ccccc1-c1c(C)oc2cc(OC(=O)c3ccco3)ccc2c1=O | · | 68 | · | · | · | –
CC(=O)Nc1c(O)n(C)c2ccccc12 | – | – | – | – | – | –
COc1ccc2c(=O)c(-c3ccccc3C)c(C)oc2c1 | · | – | · | · | · | –
COc1cc(NC(=O)c2ccc(COCC(F)(F)F)o2)cc(OC)c1OC | – | – | – | – | – | –
CC(=O)NC(CCS(C)(=O)=O)C(=O)Nc1ccccc1C (stereo not drawn) | – | – | – | – | – | –
COc1ccc(-c2c(=O)n(OCc3ccccn3)c3ccccc3[n+]2[O-])cc1OC | ? | – | ? | 2.5 | – | –
O=c1cc(N2CCN(Cc3ccccc3)CC2)[nH]c(=O)n1Cc1ccc(F)cc1 | – | – | – | – | – | –
SMILES | VLA-4 agonist | FPR ligand | VLA-4 antagonist | Jurkat autofluor | Proteasome disasm | FPRL1 ligand
CCOc1ccccc1Oc1c(C)oc2cc(OC(=O)c3ccco3)ccc2c1=O | · | 79 | · | · | · | –
Cc1ccc(C2C(C(=O)c3sc(C)nc3C)=C(O)C(=O)N2CCN2CCOCC2)o1 (stereo not drawn) | · | 35 | · | · | · | –
CCN(CC)CCC(=O)NC(C)(C)Cc1ccc(O)cc1 | – | – | – | – | – | –
COc1ccc(NC(=O)CN2CCN(CC(=O)Nc3cc(OC)cc(OC)c3)CC2)cc1 | – | – | – | – | – | –
Cc1ccc(/C(O)=C2\C(=O)C(=O)N(CC(C)O)C2c2cccc(F)c2)cc1 (stereo not drawn) | · | – | · | · | · | –
Cc1ccc2nc(NC(=O)C3CCCN(S(=O)(=O)c4cccc5nonc45)C3)sc2c1 (stereo not drawn) | ? | – | ? | 3.1 | – | –
COc1ccccc1Oc1c(C)oc2cc(OC(=O)c3ccco3)ccc2c1=O | · | 93 | · | · | · | –
COc1ccc(C2C(C(=O)c3sc(C)nc3C)=C(O)C(=O)N2CCN(C)C)cc1 (stereo not drawn) | – | – | – | – | – | –
C/C(=C1/SC(N2CCCC2)=NC1=O)c1ccc(Br)cc1 | – | 42 | – | – | – | –
CCOC(=O)c1oc2cc(O)ccc2c(=O)c1-c1csc(C)n1 | · | – | · | · | · | –
c1ccc(N2CCN(c3nc4ccccc4n4nnnc34)CC2)cc1 | ? | – | ? | ? | – | –
NC(N)=NS(=O)(=O)c1ccc(N)cc1 | – | – | – | – | – | –
O=c1cc(N2CCc3ccccc32)[nH]c(=O)n1Cc1ccc(F)cc1 | – | 42.8 | – | – | – | –
CCC(NC(=O)Nc1cc(OC)c(OC)c(OC)c1)(C(F)(F)F)C(F)(F)F | – | 45 | – | – | – | 55
CC(C)Oc1ccc(C2C(C(=O)c3ccco3)=C(O)C(=O)N2Cc2cccnc2)cc1 (stereo not drawn) | · | – | · | · | · | –
Cc1ccc(-c2nc(NC(=O)CSc3nnnn3-c3ccccc3)ns2)cc1 | – | – | 51.0 | – | – | –
CCOC(=O)c1oc2cc(O)ccc2c(=O)c1-c1ccccc1OC | · | 34 | · | · | · | –
CN1C2C=C3C(C#N)=C(N)C(C#N)(C#N)[C@@H](c4ccc(Cl)cc4)[C@@H]3C1CC2 (stereo partly drawn) | – | – | ? | – | – | –
COc1ccc(CCn2c(-c3ccco3)nc3nc4ccccc4nc32)cc1 | ? | – | ? | – | – | –
CCC(=O)N1CCc2cc(S(=O)(=O)CCC(=O)O)ccc21 | – | – | – | – | – | –
CCCCNC(=O)c1ccc(CS(=O)(=O)c2ccc(OC)cc2)o1 | – | – | – | – | – | –
Cc1cccc(C(OC(=O)c2ccco2)C(=O)NCc2ccccc2)n1 (stereo not drawn) | – | – | – | – | – | –
Cc1sc(NC(=O)C2CCCCC2C(=O)O)c(C(N)=O)c1-c1ccc(C(C)(C)C)cc1 (stereo not drawn) | · | 48.6 | · | · | · | –
COc1ccc(/C(O)=C2\C(=O)C(=O)N(CC3CCCO3)C2c2cc(OC)ccc2OC)cc1 (stereo not drawn) | · | – | · | · | · | –
COc1ccccc1C1/C(=C(/O)c2ccccc2)C(=O)C(=O)N1CC(C)O (stereo not drawn) | – | 42.2 | – | – | – | –
CCOC(=O)c1ccccc1NC(=O)Cn1c(-c2nonc2N)nc2ccccc21 | ? | – | ? | – | – | –
CC(=O)N1c2ccc(S(=O)(=O)CCC(=O)O)cc2CC1C (stereo not drawn) | – | – | 61.0 | – | – | –
CCOc1cc(C2C(C(=O)c3ccco3)=C(O)C(=O)N2CCc2ccccc2)ccc1O (stereo not drawn) | · | 86 | · | · | · | –
